Activity calls are given as the source filed them. Unless noted, how the calls were made is not given here.

Assay [1] has as its system Wnt5a (protein binding on small-molecule microarray). In words: Wnt5a binders on small-molecule microarray, primary screen, biophysical, 635/667 nm fluorescence (AID 1142).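 Further: fluorescence read at 667 nm with signal to noise per printed feature.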 Conditions: 635 nm fluorescence, higher = more signal.
A short description of assay [2]: cell viability in Huh7 cells, primary screen, cytotoxicity control for HCV replication inhibitor project, CellTiter-Glo luminescence, basal, 48 h (AID 1143).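 Further: Huh7 hepatoma cells carrying a hepatitis C replication reporter with no stimulus; test concentration not given here.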 Conditions: Huh7 HCV replicon, higher = more signal, called active from +8 up or from −8 down. (ATP-based viability assays read luminescence as a measure of living cells.)
A short description of assay [3]: P. aeruginosa biofilm formation inhibitors, primary screen, PAO1 strain, BacTiter-Glo luminescence, LB-PBS (AID 1144). Particulars: 12 h, higher = more signal.
Assay [4] can be described thus: CREB reporter modulators without forskolin, primary screen, cell-based, PC12, CRE-LacZ reporter, unstimulated (AID 1145). Conditions: no forskolin, luminescence, 4.5 h, higher = more signal, called active from +8 up or from −8 down.
The nature of assay [5]: CREB reporter modulators under forskolin, primary screen, cell-based, PC12, CRE-LacZ reporter, forskolin-stimulated (AID 1146).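 Further: PC12 cells with 6xCRE LacZ reporter stimulated by forskolin 10 µM; beta-galactosidase reporter signal reflecting CREB driven transcription.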 Conditions: luminescence, 4.5 h, higher = more signal, called active from +8 up or from −8 down.
Assay [6] addresses Streptavidin (Streptomyces avidinii) (UniProt P22629). In words: streptavidin binders on small-molecule microarray, primary screen, artefact control for SMM compound annotation, biophysical, 635/667 nm fluorescence (AID 1147).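 Further: signal reflects streptavidin binding to arrayed compounds as a control protein.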 Particulars: streptavidin binding, higher = more signal.
Assay [7] in a line: small-molecule binders of probe aInhba, primary screen, biochemical, small-molecule microarray, 635/667 nm fluorescence (AID 1148).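 Further: score merges 667nm spot fluorescence with signal-to-noise for antibody binding to printed compounds.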 Conditions: higher = more signal.
For assay [8], the target named is Torsin-1A (Homo sapiens) (UniProt O14656). Put plainly: torsin A binders from cell lysate, primary screen, small-molecule microarray, wild-type, 635/667 nm (AID 1149). Conditions: COS7 hTOR1A-WT lysate, 635 nm fluorescence, higher = more signal.
The target is the same in assay [9]. Put plainly: small-molecule binders of mutant TOR1A in lysate, primary screen, cell lysate, small-molecule microarray, COS7 lysate, 635/667 nm fluorescence (AID 1150).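 Further: score pools 667 nm emission and signal to noise measuring lysate protein binding.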 Conditions: COS7 hTOR1A mutant lysate, 635 nm fluorescence, higher = more signal.
Assay [10] concerns Sonic hedgehog protein (Shh). In words: small-molecule binders of Shh protein, primary screen, biochemical, small-molecule microarray, 635/667 nm fluorescence (AID 1151).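 Further: Shh protein binding to compounds spotted on small-molecule microarray slides; score combines spot fluorescence intensity with signal-to-noise across triplicate slides.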 Conditions: small-molecule microarray binding, 635 nm fluorescence; higher = more signal.
Assay [11] in a line: E. coli DRC41 culture turbidity changes, primary screen, E. coli filamentation inducer project, strain DRC41, OD650, 48 h (AID 1152).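 Further: E. coli MC1000 strain DRC41 lacking acrAB efflux pump and sulA.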 Particulars: E. coli DRC41 (acrAB sulA), higher = more signal, called active from +8 up or from −8 down.
Assay [12] is described as follows: small-molecule binders of probe aLefty1, primary screen, biochemical, small-molecule microarray, 635/667 nm fluorescence (AID 1153).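 Further: score merges spot fluorescence with signal-to-noise ratio from the scanned slide images.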 Particulars: higher = more signal.
Assay [13] can be described thus: PSAC antagonists in infected red cells, primary screen, cell-based, P. falciparum Indochina, OD700, 1 h (AID 1154). Conditions: P. falciparum Indochina infected RBC osmotic lysis, higher = more signal, called active from +8 up or from −8 down.
Assay [14] is described as follows: PSAC antagonists in infected red cells, primary screen, cell-based, P. falciparum Indochina, OD700, 2 h (AID 1155).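 Further: lysis reports solute entry through the parasite surface anion channel PSAC; channel blockers reduce lysis of infected cells.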 Conditions: P. falciparum Indochina infected erythrocytes, osmotic lysis OD700; higher = more signal, called active from +8 up or from −8 down.
The nature of assay [15]: osmotic lysis modulators in infected erythrocytes, primary screen, PSAC antagonist project, cell-based, P. falciparum Indochina, OD700, 3 h (AID 1156). Particulars: higher = more signal, called active from +8 up or from −8 down.
The nature of assay [16]: PSAC antagonists in infected red cells, primary screen, cell-based, P. falciparum Indochina, OD700, 18 h (AID 1157). Conditions: P. falciparum Indochina infected erythrocytes, osmotic lysis OD700, 18 h; higher = more signal, called active from +8 up or from −8 down.
A short description of assay [17]: modulators of S6 phosphorylation in cells, primary screen, cell-based, A549, cytoblot, luminescence, serum-stimulated (AID 1158).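 Further: serum-stimulated A549 lung adenocarcinoma cells; signal is phosphorylated S6 detected by cytoblot immunostaining with HRP secondary.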 Conditions: A549 phospho-S6 cytoblot, 5 h, higher = more signal.
Assay [18] deals with NADPH oxidase 2 (Homo sapiens) (UniProt P04839). Put plainly: NOX2-dependent H2O2 signal modulators, primary screen, NOX inhibitor project, cell-based, HEK293-NOX2, PMA-stimulated, Amplex Red fluorescence (AID 1159). Further: test concentration not given here. Particulars: 45 min, higher = more signal, called active from +8 up or from −8 down.
The target of assay [19] is NADPH oxidase 4 (Homo sapiens) (UniProt Q9NPH5). Put plainly: NOX4-dependent H2O2 signal modulators, primary screen, NOX inhibitor project, cell-based, HEK293-NOX4, tetracycline-induced, Amplex Red fluorescence (AID 1160). Conditions: 45 min, higher = more signal, called active from +8 up or from −8 down.
In assay [20] the target is NADPH oxidase 5 (Homo sapiens) (UniProt Q96PH1). Put plainly: NOX5-dependent H2O2 signal modulators, primary screen, NOX inhibitor project, cell-based, HEK293-NOX5, Amplex Red fluorescence (AID 1161). Particulars: HEK293-NOX5, ionomycin, 45 min, higher = more signal.
NADPH oxidase 5 (Homo sapiens), sequence (Q96PH1 whole entry, looked up): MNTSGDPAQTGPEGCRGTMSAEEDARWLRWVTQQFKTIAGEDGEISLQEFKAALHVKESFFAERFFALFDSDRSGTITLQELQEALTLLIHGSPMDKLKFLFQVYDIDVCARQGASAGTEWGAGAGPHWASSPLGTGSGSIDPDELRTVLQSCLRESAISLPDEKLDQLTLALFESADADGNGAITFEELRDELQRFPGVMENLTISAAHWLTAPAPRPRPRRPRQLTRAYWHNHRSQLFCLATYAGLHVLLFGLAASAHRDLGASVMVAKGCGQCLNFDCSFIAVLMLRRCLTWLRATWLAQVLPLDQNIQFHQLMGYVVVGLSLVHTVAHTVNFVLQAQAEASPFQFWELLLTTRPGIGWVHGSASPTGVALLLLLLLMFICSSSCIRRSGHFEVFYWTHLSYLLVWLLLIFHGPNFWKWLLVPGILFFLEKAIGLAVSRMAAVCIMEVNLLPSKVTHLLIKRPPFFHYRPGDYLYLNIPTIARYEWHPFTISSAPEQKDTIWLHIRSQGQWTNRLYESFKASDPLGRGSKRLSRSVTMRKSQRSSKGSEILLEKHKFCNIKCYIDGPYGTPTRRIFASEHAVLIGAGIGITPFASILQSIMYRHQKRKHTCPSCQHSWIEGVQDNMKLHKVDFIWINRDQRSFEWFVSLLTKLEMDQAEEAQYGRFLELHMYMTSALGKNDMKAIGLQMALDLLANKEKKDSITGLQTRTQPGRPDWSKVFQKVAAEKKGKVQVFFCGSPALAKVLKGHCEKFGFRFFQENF

Torsin-1A (Homo sapiens), sequence (O14656 whole entry, looked up): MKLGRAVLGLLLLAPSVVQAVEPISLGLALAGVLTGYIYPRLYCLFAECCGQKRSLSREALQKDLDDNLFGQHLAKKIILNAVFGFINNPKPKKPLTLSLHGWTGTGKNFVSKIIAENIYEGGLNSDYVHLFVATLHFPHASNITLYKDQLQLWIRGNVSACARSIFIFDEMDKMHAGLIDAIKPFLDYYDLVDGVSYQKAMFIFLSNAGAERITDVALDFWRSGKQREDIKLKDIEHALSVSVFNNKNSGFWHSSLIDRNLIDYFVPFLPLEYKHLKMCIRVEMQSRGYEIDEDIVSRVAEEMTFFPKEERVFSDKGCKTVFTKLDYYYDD
NADPH oxidase 2 (Homo sapiens), sequence (P04839 whole entry, looked up): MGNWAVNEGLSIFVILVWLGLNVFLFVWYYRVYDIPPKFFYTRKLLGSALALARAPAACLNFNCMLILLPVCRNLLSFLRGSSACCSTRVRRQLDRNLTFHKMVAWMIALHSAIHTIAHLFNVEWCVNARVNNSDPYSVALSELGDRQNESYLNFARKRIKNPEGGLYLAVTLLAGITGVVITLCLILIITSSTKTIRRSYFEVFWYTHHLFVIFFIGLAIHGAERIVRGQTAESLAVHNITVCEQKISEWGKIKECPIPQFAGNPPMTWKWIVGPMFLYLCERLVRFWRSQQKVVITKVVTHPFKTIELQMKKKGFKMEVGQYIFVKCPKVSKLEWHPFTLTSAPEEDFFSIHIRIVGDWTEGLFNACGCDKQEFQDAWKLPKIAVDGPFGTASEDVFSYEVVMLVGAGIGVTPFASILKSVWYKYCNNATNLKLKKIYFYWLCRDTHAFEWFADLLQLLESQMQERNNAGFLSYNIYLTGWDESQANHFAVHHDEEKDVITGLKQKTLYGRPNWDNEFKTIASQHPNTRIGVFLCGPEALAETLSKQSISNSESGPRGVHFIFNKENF
Streptavidin (Streptomyces avidinii), sequence (P22629 whole entry, looked up): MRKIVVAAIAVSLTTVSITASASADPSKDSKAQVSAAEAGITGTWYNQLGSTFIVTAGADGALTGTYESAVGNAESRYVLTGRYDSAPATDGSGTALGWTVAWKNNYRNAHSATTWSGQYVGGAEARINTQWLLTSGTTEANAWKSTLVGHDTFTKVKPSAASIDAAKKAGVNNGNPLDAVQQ
NADPH oxidase 4 (Homo sapiens), sequence (Q9NPH5 whole entry, looked up): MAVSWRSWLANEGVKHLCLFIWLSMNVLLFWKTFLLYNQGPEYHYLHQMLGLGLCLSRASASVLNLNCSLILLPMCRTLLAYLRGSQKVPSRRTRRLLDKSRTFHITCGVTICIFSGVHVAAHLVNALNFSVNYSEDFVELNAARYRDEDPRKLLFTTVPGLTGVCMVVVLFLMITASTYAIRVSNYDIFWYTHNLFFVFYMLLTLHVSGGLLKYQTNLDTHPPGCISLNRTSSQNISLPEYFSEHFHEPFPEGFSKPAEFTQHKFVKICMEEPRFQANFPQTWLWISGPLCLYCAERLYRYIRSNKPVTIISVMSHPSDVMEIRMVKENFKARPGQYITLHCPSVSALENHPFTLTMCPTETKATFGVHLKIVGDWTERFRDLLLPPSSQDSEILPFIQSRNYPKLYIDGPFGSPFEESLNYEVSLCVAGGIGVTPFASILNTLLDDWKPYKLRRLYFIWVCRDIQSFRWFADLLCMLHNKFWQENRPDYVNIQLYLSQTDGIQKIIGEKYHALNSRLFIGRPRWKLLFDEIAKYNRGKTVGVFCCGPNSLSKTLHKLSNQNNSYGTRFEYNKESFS

Consider `CC(C)(C)OC(=O)CC[C@]1(C(=O)N2CCCCC2)COC(c2ccc(OCCCO)cc2)=N1`, for which the composite z-score in assay [1] is 0.784; in assay [6], 1.36; in assay [7], 0.127; in the assay with Torsin-1A (Homo sapiens) [8] it was 0.655; with Torsin-1A (Homo sapiens) [9] it was 0.967; in assay [10] it was -0.65. Besides, the composite z-score in assay [12] was -0.403. The z-score in assay [2] is -2.07 (inactive); in assay [3], -0.984 (inactive); in assay [4] it was -0.837 (inactive); in assay [5], 0.238 (inactive); in [11] it was 1.12 (inactive); in [13], 22.2 (active). The z-score in assay [14] was 5.22 (inactive); in assay [15], 1.11 (inactive); in [16] it was 0.663 (inactive); in assay [17] it was -0.515; in [18], -2.59 (inactive); in assay [19] it was 0.0723 (inactive). In assay [20], this molecule displayed a z-score of -2.08.
Consider `CCCCC=C[C@@H](NC(=O)c1ccccc1)c1ccccc1`, for which the composite z-score is -0.275 in assay [1]; 1.89 in assay [6]; 0.162 in [7]; 0.128 with Torsin-1A (Homo sapiens) [8]; 0.0135 with Torsin-1A (Homo sapiens) [9]; -0.863 in [10]. Moreover, the composite z-score in assay [12] was 0.0538. The z-score is -0.598 (inactive) in assay [2]; -0.287 (inactive) in assay [3]; 0.969 (inactive) in [4]; 1.39 (inactive) in assay [5]; -2.36 (inactive) in assay [11]; 0.318 (inactive) in assay [13]. Moreover, the z-score in assay [14] is 0.279 (inactive); in assay [15], 0.893 (inactive); in [16], 0.765 (inactive); in assay [17] it was 0.442; in assay [18] it was -0.474 (inactive); in [19], -2.77 (inactive). Further, the z-score in [20] is -2.28.
`O=C1C2C=CC(C(O)C=Cc3ccc([N+](=O)[O-])cc3)N(Nc3ccccc3)C2C(=O)N1c1ccccc1` (stereo not given): the composite z-score is 0.264 in assay [1]; 1.53 in assay [6]; 0.117 in assay [7]; -0.283 with Torsin-1A (Homo sapiens) [8]; 0.0565 with Torsin-1A (Homo sapiens) [9]; 0.0063 in assay [10]. Moreover, the composite z-score in assay [12] was 0.424. Further, the z-score was -0.132 (inactive) in assay [2]; -0.633 (inactive) in assay [3]; -0.143 (inactive) in [4]; -0.148 (inactive) in assay [5]; -0.323 (inactive) in assay [11]; 11 (active) in assay [13]. The z-score in assay [14] is 2.2 (inactive); in assay [15] it was 0.478 (inactive); in [16], 1.81 (inactive); in assay [17], -0.914; in assay [18], -1.72 (inactive); in assay [19], -2.96 (inactive). The molecule further showed a z-score in assay [20] of -2.32.
Consider `CCOC(=O)C[C@H]1[C@H](OC(=O)c2ccc(-c3ccccc3)cc2)[C@@H](NC(=O)CC(C)C)c2cc(OCCCO)ccc2N1C(=O)c1ccccc1`, for which the composite z-score in assay [1] is 0.121; in assay [6], 0.216; in assay [7] it was -0.0963; with Torsin-1A (Homo sapiens) [8], -0.477; in the assay with Torsin-1A (Homo sapiens) [9] it was 0.289; in assay [10], 1.03. Also, the composite z-score in assay [12] was 0.113. Further, the z-score in [2] is -0.092 (inactive); in assay [3], 0.0804 (inactive); in assay [4], 0.469 (inactive); in assay [5], -0.375 (inactive); in assay [11], -0.674 (inactive); in [13], 1.18 (inactive). Besides, the z-score is 0.389 (inactive) in [14]; -0.0732 (inactive) in [15]; 0.336 (inactive) in assay [16]; 0.574 in assay [17]; 0.403 (inactive) in [18]; -0.742 (inactive) in [19]. This molecule returned a z-score in assay [20] of 1.74.
On to `CCCCCN1CC=CC23O[C@@H]4C=CCOC(=O)[C@@H]4[C@H]2C(=O)N(CCO)[C@@H]3C1=O` (stereo not given in full), for which the composite z-score in [1] was -0.395; in assay [6] it was -0.958; in assay [7], -0.205; with Torsin-1A (Homo sapiens) [8], 1.17; with Torsin-1A (Homo sapiens) [9], 1.78; in assay [10], -0.456. Moreover, the composite z-score in [12] is -0.25. The z-score in assay [2] was -0.143 (inactive); in assay [3], 1.13 (inactive); in [4], -0.0818 (inactive); in assay [5], -0.585 (inactive); in assay [11] it was -0.23 (inactive); in assay [13], 0.0674 (inactive). Also, the z-score was 0.31 (inactive) in assay [14]; 0.266 (inactive) in assay [15]; 0.161 (inactive) in [16]; -0.53 in assay [17]; 1.52 (inactive) in [18]; 0.713 (inactive) in assay [19]. Further, the z-score in [20] was found to be 1.23.

(Values after PubChem BioAssay.)
